Laboratory results taken from PubChem BioAssay AID2081 (NMMLSC, 2009).
Calls of active or inactive are those of the source. The rule behind the calls is not given here.

The compounds below were run against Bcl-2-like protein 2 (Homo sapiens) (UniProt Q92843) (assay: Bcl-W/Bim complex disruptors – biochemical, multiplexed, bead-based flow cytometry, HTS hits, confirmation (AID 2081)). Settings: Bim-Bcl-W binding displacement; series mostly up to 100 µM.
Chain of Bcl-2-like protein 2 (Homo sapiens) (Q92843 whole entry, looked up): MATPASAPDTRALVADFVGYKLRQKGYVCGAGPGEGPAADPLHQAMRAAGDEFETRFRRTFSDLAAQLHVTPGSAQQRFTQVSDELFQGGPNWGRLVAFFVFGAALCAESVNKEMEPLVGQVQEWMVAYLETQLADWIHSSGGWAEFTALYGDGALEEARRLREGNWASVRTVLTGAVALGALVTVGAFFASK
For `Cc1ccc(C=NNC(=O)CSc2nnc(-c3ccc(Cl)cc3)n2-c2ccccc2)o1`, the outcome was “inactive”. With `CCN(CC)c1ccc(NC(=O)c2ccccc2Br)cc1S(=O)(=O)Nc1ccccc1OC` the outcome was “inactive”. In the case of `Cc1cc(-c2cc(-c3ccc(Cl)cc3)nc(N)c2C#N)co1`, the outcome was “inactive”. In the case of `Cc1ccc(-c2cc(-c3ccc(C)o3)nc(N)c2C#N)cc1`, the outcome was “inactive”. In the case of `O=[N+]([O-])c1c(NCCCO)cc(Sc2nc3ccccc3s2)c2nonc12`, the outcome was “inactive”. With `O=C1C(Cl)=C(N2CCN(c3ccccc3[N+](=O)[O-])CC2)C(=O)c2ccccc21` the outcome was “inactive”. With `CNC(CC(=O)c1ccc([N+](=O)[O-])cc1)C(Cl)(Cl)Cl` (configuration not stated) the outcome was “inactive”. With `CC(=O)Nc1ccc(-n2cc(-c3ccccc3)[nH]c2=S)cc1` the outcome was “inactive”. `O=C(Nc1nnc(COc2ccc(Cl)cc2)s1)c1ccco1` was tested, and the outcome was “inactive”. For `COc1ccccc1-n1c(-c2ccccc2)c[nH]c1=S`, the outcome was “inactive”. With `CCN(CC)c1ccc(NC(=O)c2ccccc2F)cc1S(=O)(=O)Nc1ccccc1OC` the outcome was “inactive”. For `Cc1ccc(-c2nc3c(c(=O)[nH]c(=O)n3Cc3ccccc3)n2C)o1`, the outcome was “inactive”. In the case of `COc1ccc(N2C(=O)C(Cl)=C(NC3C(=O)N(c4ccccc4)N(C)C3C)C2=O)cc1` (configuration not stated), the outcome was “inactive”. `CN(CCO)c1cc(Sc2nc3ccccc3s2)c2nonc2c1[N+](=O)[O-]` was tested, and the outcome was “inactive”. `Cc1ccc(-c2cc(-c3ccc(F)cc3)c(C#N)c(N)n2)o1` was tested, and the outcome was “inactive”. For `CCN(CC)C(=O)COC(=O)c1cc(-c2ccco2)nc2ccccc12`, the outcome was “inactive”. In the case of `O=C1c2ccccc2C(=O)N1CN(C(=O)COc1ccc(Cl)cc1Cl)c1cccc(F)c1`, the outcome was “inactive”.
